Drawing on PubChem BioAssay (NCI), this text covers growth for 35 compounds.

Compounds without any hit were thinned out: in the full panel of roughly 83,000, 20% have a hit.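 Single-concentration screen, 48 h exposure, 96-well plates. Endpoint: percent growth. Below 10 = active.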 Active and inactive are the calls of the source.

The first assay concerns HCT-15 colon. As to the kind of experiment: NCI-60 one-dose screen, 48 h (100 = growth as untreated, 0 = no growth, -100 = all killed). Conditions: 10 µM unless noted.
Regarding `Oc1ccc(CSc2nnc(-c3cnccn3)n2-c2ccccc2)c2cccnc12`, the growth is 19.3% (inactive). Still for that read-out and setting: to `O=C(COc1ccc(/C=C2\SC(=O)NC2=O)cc1)Nc1ccc(C(=O)/C=C/c2cc3ccccc3nc2Cl)cc1` belongs 76.8% (inactive); to `COc1ccc(N2CCN(C(=O)CSc3ccc(-c4nc5cc(C)c(C)cc5[nH]4)cn3)CC2)cc1`, 52.8% (inactive).

The test system of the next assay is HT29 colon. The description is as above. Conditions: 10 µM unless noted.
For `NC(=O)N1N=C(c2cc3ccccc3oc2=O)CC1c1cn(-c2ccccc2)nc1-c1ccc(Cl)cc1` (stereo not given), the growth is 35.9% (inactive). With `COc1cnc2c(c1)C(=O)c1c-2n(CCCNCC2CC2)c(=O)c2cc(F)ccc12`, the growth was -62.7% (active). As for `O=C(Nc1cc(F)cc2cccnc12)c1cnc(N2CCOCC2)cn1`, the growth is 30.1% (inactive). For the compound `O=C1[C@H]2Cc3c([nH]c4ccccc34)[C@@H](c3c(Cl)cccc3Cl)N2C(=O)CN1C1CCN(Cc2ccccc2)CC1`, the growth was 9.36% (active).

On to `COc1cc(/C=N/n2cnc3oc(-c4ccccc4)cc3c2=N)cc(CN2CCN(C)CC2)c1O`, for which the growth is 48.3% (inactive). In the case of `Oc1ccc(-c2nnc(SCc3ccc(O)c4ncccc34)n2-c2ccccc2)cc1`, the growth was 24.9% (inactive). For `CN(C)C(=O)c1ccccc1-n1cnc2ccccc2c1=O`, the growth is 103% (inactive). With `Oc1ccc(CSc2nnc(-c3ccc(Cl)cc3)o2)c2cccnc12`, the growth was 102% (inactive). As to `NNC(=O)c1sc2nc(-c3cnccn3)cc(-c3cccs3)c2c1N`, the growth was 106% (inactive). Turning to `COc1ccc(OC)c([C@H]2c3[nH]c4ccccc4c3C[C@H]3C(=O)N(CCCCCCC(=O)NO)CC(=O)N23)c1`, the growth was 87.6% (inactive). With `CCCCCCCCNC(=O)c1ccc(Cn2c(CCCC)nc3c(N)nc4ccccc4c32)cc1`, the growth was -23% (active). On the same count and under the same terms, to `O=C1[C@@H]2Cc3c([nH]c4ccccc34)[C@H](c3c(Cl)cccc3Cl)N2C(=O)CN1C1CCN(Cc2c(F)cccc2F)CC1` belongs 63.9% (inactive). On the same count and under the same terms, then `O=C(CCCCCCN1CC(=O)N2[C@@H](c3cccc(Cl)c3)c3[nH]c4ccccc4c3C[C@H]2C1=O)NO`, with 30.6% (inactive). Turning to `CC(C)N=C(N/C(N)=N/c1nc2ccccc2s1)NC(C)C`, the growth was 31.7% (inactive). Turning to `CCCCOc1ccc(S(=O)(=O)N2CCN(c3nccc(N4CCOCC4)n3)CC2)cc1`, the growth is 13.5% (inactive). Consider `O=C(NCCCNc1cc(-c2cn(-c3ccccc3)nc2-c2cccc(O)c2)ccn1)Nc1cc(C(F)(F)F)cc(C(F)(F)F)c1`, for which the growth is 31.7% (inactive). Consider `O=[N+]([O-])c1ccc(-c2nnc(SCc3ccc(O)c4ncccc34)n2-c2ccccc2)cc1`, for which the growth is 65.8% (inactive). On to `Cc1ccc(Nc2ncnc3c2c(C)nn3-c2ccc([N+](=O)[O-])cc2)cc1`, for which the growth was 80.3% (inactive).

With `COc1cc2cc(Oc3ccc(NC(=O)Nc4cc(C(F)(F)F)cc(C(F)(F)F)c4)cc3)c(C)nc2cc1OCCN(C)C`, the growth is 120% (inactive).

In the case of `COc1cc2cc(Oc3ccc(NC(=O)Nc4cccc(C(F)(F)F)c4)cc3)c(C)nc2cc1OCCN(C)C`, the growth was 60.1% (inactive). Turning to `N/C(=N\c1nc2ccc([N+](=O)[O-])cc2s1)C(Cl)(Cl)Cl`, the growth was 30.7% (inactive).

Turning to `Nc1ccc(-c2nnc(SCc3ccc(O)c4ncccc34)o2)cc1`, the growth is 8.36% (active). On to `COc1ccc(-c2ccnc3c(C#N)c(Nc4ccccc4)nn23)cc1OC`, for which the growth was 90% (inactive).

Consider `Nc1c(C(=O)c2ccccc2)sc2nc(-c3cnccn3)cc(-c3cccs3)c12`, for which the growth was 107% (inactive).

For `C/C(=C(/C)C1CC1CCN(C(=O)c1ccccn1)S(=O)(=O)c1ccc(C)cc1)C1CCCCC1` (stereo not given), the growth was 98.3% (inactive).

For `Oc1ccc(CSc2nnc(-c3ccccc3)n2-c2ccccc2)c2cccnc12`, the growth is 52.4% (inactive). For `Oc1ccc(CSc2nnc(-c3ccc(Oc4ccccc4)cc3)n2-c2ccccc2)c2cccnc12`, the growth is 44.8% (inactive).

Regarding `O=C(CSc1ccc(-c2nc3ccccc3[nH]2)cn1)N1CCN(c2ccccc2F)CC1`, the growth is 94.1% (inactive). Regarding `COc1cc2cc(Oc3ccc(NC(=O)c4cccc(C(F)(F)F)c4)cc3)c(C)nc2cc1OCCN(C)C`, the growth is 27.5% (inactive).

`CCCC(=O)NC(c1cccnc1)c1cc(C(C)=O)c2cccnc2c1O` (stereo not given): the growth is 26.9% (inactive). As to `O=C(CCCCCCN1CC(=O)N2[C@@H](c3ccc(Cl)c(F)c3)c3[nH]c4ccccc4c3C[C@H]2C1=O)NO`, the growth is 89.3% (inactive). `O=C1NC(=O)/C(=C/c2ccc(OCc3cc4ccccc4nc3Cl)cc2)S1`: the growth was 117% (inactive).
